“And” between values parts separate entries of the source, which are not always exact repeats. Equal values may be shown once. The source made the active and inactive calls.
What was measured:
[1] = compound effects on lung adenocarcinoma cell viability – A549, calcein-AM fluorescence, 48 h, basal, profiling panel (AID 1162); conditions: higher = more signal
[2] = compound effects on differentiated 3T3-L1 adipocyte viability – cell-based, 3T3-L1 adipocytes, calcein-AM fluorescence, 48 h, basal, profiling panel (AID 1163); conditions: 3T3-L1 adipocytes viability, higher = more signal
[3] = compound effects on hepatocellular carcinoma cell viability – HepG2, calcein-AM fluorescence, 48 h, basal, profiling panel (AID 1164); conditions: higher = more signal
[4] = compound effects on multiple myeloma cell viability – MM1S, calcein-AM fluorescence, 48 h, basal, profiling panel (AID 1165); conditions: higher = more signal
[5] = calcein-AM signal in unstimulated myeloma cells – cell-based, calcein-AM fluorescence, 48 h, PK04 Diversity Set, profiling panel (AID 1166); conditions: RPMI8226 myeloma viability, higher = more signal;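 further: cells grown under basal conditions without added stimulus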
[6] = JC-1 mitochondrial signal, unstimulated HepG2 cells – cell-based, JC-1 fluorescence, 24 h, 100 nL compound, profiling panel (AID 1167); conditions: HepG2 mitochondrial potential, higher = more signal
[7] = JC-1 mitochondrial signal, unstimulated adipocytes – cell-based, JC-1 fluorescence, 3T3-L1 adipocytes, 24 h, 100 nL compound, profiling panel (AID 1168); conditions: JC-1 mitochondrial fluorescence, higher = more signal, called active from +8 up or from −8 down
[8] = JC-1 mitochondrial signal, unstimulated myeloma cells – cell-based, JC-1 fluorescence, RPMI8226, 24 h, 100 nL compound, profiling panel (AID 1169); conditions: JC-1 mitochondrial potential fluorescence, higher = more signal
[9] = JC-1 mitochondrial signal, unstimulated MM1S myeloma – cell-based, JC-1 fluorescence, 24 h, 100 nL compound, profiling panel (AID 1170); conditions: MM1S mitochondrial potential, higher = more signal
[10] = resazurin metabolic signal in A549 cells – cell-based, resazurin fluorescence, 24 h, PK04 Diversity Set, profiling panel (AID 1171); conditions: A549 viability, higher = more signal, called active from +8 up or from −8 down
Further: test concentration not given here.

| Structure (SMILES) | z-score [1] | z-score [2] | z-score [3] | z-score [4] | z-score [5] | z-score [6] | z-score [7] | z-score [8] | z-score [9] | z-score [10] |
| --- | --- | --- | --- | --- | --- | --- | --- | --- | --- | --- |
| O=C(NN=C1C[C@@H](O)[C@@H](O)[C@@H]2[C@@H]3C(=O)N(Cc4ccc5c(c4)OCO5)C(=O)[C@@H]3CC[C@H]12)OCc1ccccc1 | 0.356 | -0.263 | 0.339 | 0.172 | 0.102 | 1.3 | 0.415 (inactive) | 0.559 | -1.79 | -0.31 (inactive) |
| COC(=O)C1=C(C)N(Cc2ccccc2)[C@]23O[C@](C(=O)OC)(C(=O)N2[C@@H]1c1ccccc1)[C@H]1C(=O)N(C)C(=O)[C@H]13 | 0.395 and 1.67 | 1.1 and 0.612 | 0.0623 and -0.164 | 0.639 and 0.0646 | -1.44 and 1.16 | 0.873 and 0.158 | 0.107 (inactive) and 1.13 (inactive) | -0.536 and 0.12 | 0.551 and -0.416 | -0.81 (inactive) and 0.0401 (inactive) |
| C=CCN(CCCCC)C(=O)C(c1cccs1)N(C(=O)/C=C\C(=O)O)c1c(Cl)cccc1CO (stereo not given) | 0.307 and -0.656 | 0.131 and -0.101 | -1.11 and -0.202 | 1.34 and 2.08 | 0.114 and -0.235 | -0.0476 and -0.222 | -0.706 (inactive) and 0.13 (inactive) | 0.1 and 0.992 | 0.0829 and -0.125 | -0.559 (inactive) and 0.0449 (inactive) |
| CCOC(=O)NN=C1C[C@@H](O)[C@@H](O)[C@@H]2[C@@H]3C(=O)N(Cc4ccc5c(c4)OCO5)C(=O)[C@@H]3CC[C@@H]12 | 1.24 | -0.54 | 0.32 | 0.511 | 0.466 | 0.598 | 1.11 (inactive) | 0.612 | -1.25 | 0.0533 (inactive) |
| COC(=O)C1=C(C)N(Cc2ccccc2)C2=C(C(C)=O)[C@H](c3ccccc3)[C@@](O)(C(=O)OC)C(=O)N2[C@@H]1c1ccccc1 | 1.73 and 0.919 | -0.0798 and 0.56 | 0.954 and 0.364 | 0.592 and 0.378 | 0.604 and 0.984 | 3.1 and 0.826 | -1.09 (inactive) and 2.47 (inactive) | -0.938 and -0.592 | -0.444 and 0.924 | 1.78 (inactive) and 0.197 (inactive) |
| C=CCN(C(=O)C1N(C(C)(C)CO)C(=O)C2C(C(=O)O)C3C=CC21O3)c1ccc(OC)cc1 (stereo not given) | 0.396 and 0.242 | 0.682 and -0.0179 | -0.394 and -0.112 | 0.925 and 0.494 | 0.463 and 0.475 | 0.414 and 0.332 | 0.688 (inactive) and 0.702 (inactive) | 0.9 and -0.286 | 0.646 and 0.841 | 0.377 (inactive) and 0.109 (inactive) |
| CC(C)[Si]1(C(C)C)OCc2cc(C3CC3)nc(CCc3ccccc3)c21 | -0.351 and -0.69 | 0.193 and -0.871 | 0.498 and 0.203 | -2.57 and -2.81 | -0.48 and -3.77 | -1.5 and -2.69 | -0.186 (inactive) and -0.575 (inactive) | -0.14 and -0.902 | 0.245 and -0.582 | 1.12 (inactive) and 1.39 (inactive) |

Source: PubChem BioAssay
